Rce1 inh: inhibitors of yeast Ras-converting enzyme; 290,000 compounds, 0.27% hits; Q03530; AID 2563; calls only; yeast membranes, quenched prenylated peptide cleavage fluorescence;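 active = fall in fluorescence gain of 50% or more versus controls, with final raw signal at or below 3038400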
Target sequence (Q03530 whole entry, looked up): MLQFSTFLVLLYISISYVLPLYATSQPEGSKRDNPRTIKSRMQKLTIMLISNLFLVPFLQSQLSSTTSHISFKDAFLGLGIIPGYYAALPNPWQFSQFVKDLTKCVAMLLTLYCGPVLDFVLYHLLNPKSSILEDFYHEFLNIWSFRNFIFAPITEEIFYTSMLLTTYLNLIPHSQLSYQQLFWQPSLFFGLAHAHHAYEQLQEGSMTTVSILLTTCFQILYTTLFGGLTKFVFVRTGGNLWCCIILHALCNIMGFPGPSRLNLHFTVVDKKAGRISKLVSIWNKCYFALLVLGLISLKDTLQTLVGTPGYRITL
Statin myotox sup: suppressors of simvastatin-induced myotoxicity in C2C12 myotubes. ATP luminescence, 48 h; scaled: DMSO 0, geranylgeraniol control 100. rescue of ATP level, % at 7.49 µM. 330,000 compounds, 0.78% hits;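 active = mean ATP rescue above about 67%, or every replicate alone reaching that limit, limit read from the data, passing the limit was not always enough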;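 note: myotubes were challenged with 10 µM simvastatin during compound exposure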
AI-2 QS mod: modulators of Vibrio harveyi AI-2 quorum sensing system; Vibrio harveyi JMH597 AI-2 luminescence/OD600 ratio, 9 h; active compounds read low; strain lacks LuxN and CqsS sensors; 0 = neutral-control median; activity change, % at 7.5 µM; 300,000 compounds, 0.4% hits; AID 2094; in the data active = activity change below about -75%, passing the limit was not always enough;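 note: luminescence divided by OD600 gain over 9 h not by final OD600 alone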
PGC1a acetyl inh: lowers PGC1a acetylation signal in U2OS cells; AlphaScreen anti-acetyl-lysine; with virally co-expressed GCN5 acetyltransferase; inhibition, % at 15.6 µM; 350,000 compounds, 0.17% hits;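 active = every replicate shows inhibition of at least 40%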
HIF act: HIF pathway transcriptional activation | U2OS HRE-luciferase reporter, luminescence; normalized: DMSO 0%, desferrioxamine 100% | activation, % at 7.5 µM (by protocol) | 300,000 compounds, 0.32% hits;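 active = mean activation of at least 10% of the iron chelator positive control signal, with at least half of replicates also reaching 10%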
Numbers stand for hits. This is a sample that favours compounds with a hit; in the whole collection about 1.3% have one here.

O=[N+]([O-])c1cc(Cl)c(O)c2ncccc12 was read as Rce1 inh inactive, AI-2 QS mod -88, PGC1a acetyl inh inactive and HIF act inactive.
O=C(C[C@@H]1C[C@H]2c3cc(NC(=O)NC4CCCC4)ccc3O[C@H]2[C@H](CO)O1)NCCN1CCCCC1 was read as Statin myotox sup inactive and PGC1a acetyl inh inactive.
For CO[C@H]1CN(C)C(=O)c2ccc(NC(=O)C3CC3)cc2OC[C@H](C)N(CC2CCCC2)C[C@@H]1C the results were PGC1a acetyl inh inactive.
O=C(Cn1ncc(Cl)c(Cl)c1=O)c1ccc(Cl)cc1 was read as Rce1 inh inactive, AI-2 QS mod inactive, PGC1a acetyl inh 85.3 and HIF act inactive.
For Fc1ccc(NC(=S)N2CCCC2)cc1Cl the results were Rce1 inh inactive, AI-2 QS mod inactive and HIF act inactive.
COc1ccc(CC(=O)N2CCCC(C)C2)cc1 (configuration not stated) was read as Rce1 inh inactive, AI-2 QS mod inactive, PGC1a acetyl inh inactive and HIF act inactive.
For CCOC(=O)N1CCN(C(=O)Cc2ccsc2)CC1 the results were Rce1 inh inactive, Statin myotox sup 110, AI-2 QS mod inactive, PGC1a acetyl inh inactive and HIF act inactive.
Cc1ccccc1N=Nc1ccc(O)c2ncccc12 was read as Rce1 inh inactive, AI-2 QS mod inactive, PGC1a acetyl inh inactive and HIF act 38.
For NC(=O)C(c1ccc(Cl)cc1)c1ccc(Sc2ccc(Cl)cc2)nn1 (configuration not stated) the results were Rce1 inh inactive, Statin myotox sup inactive, AI-2 QS mod -83, PGC1a acetyl inh inactive and HIF act inactive.
`CCCCCNC(=O)C1CC=CCC1C(=O)O` (configuration not stated) gave Rce1 inh inactive, Statin myotox sup 125, AI-2 QS mod inactive, PGC1a acetyl inh inactive and HIF act inactive.
For C[C@@H]1CN([C@H](C)CO)C(=O)c2cc(NC(=O)Nc3ccc(C(F)(F)F)cc3)ccc2O[C@@H]1CN(C)Cc1ccc(C(=O)Nc2ccccc2N)cc1 the results were Statin myotox sup 113 and PGC1a acetyl inh inactive.
`CCNc1nc(NCC)nc(N/N=C/c2ccc([N+](=O)[O-])o2)n1` gave Rce1 inh inactive, Statin myotox sup inactive, AI-2 QS mod -158, PGC1a acetyl inh inactive and HIF act inactive.
For COc1ccc(OCC(=O)N2CCN(c3nnc(-c4ccccc4)c4ccccc34)CC2)cc1 the results were Rce1 inh inactive, AI-2 QS mod inactive and HIF act inactive.
For Cc1ccnc(NC(=O)c2ccc(NC(=O)CC3SC(N4CCCC4)=NC3=O)cc2)c1 (configuration not stated) the results were Rce1 inh inactive, AI-2 QS mod inactive, PGC1a acetyl inh inactive and HIF act inactive.
For C[C@H]1CN([C@@H](C)CO)S(=O)(=O)c2ccc(Br)cc2O[C@@H]1CN(C)S(=O)(=O)c1ccc(F)cc1 the results were Statin myotox sup 88 and PGC1a acetyl inh inactive.
Screening N#C[C@H]1[C@H](c2ccc(C#CC3CCCC3)cc2)[C@@H](CO)N1C(=O)c1cccc(F)c1 returned PGC1a acetyl inh inactive.
For O=C(C[C@@H]1CC[C@H]2[C@@H](COC[C@H](O)CN2C(=O)c2ccccc2F)O1)NCc1ccc(Cl)cc1 the results were Statin myotox sup inactive and PGC1a acetyl inh inactive.
Screening O=C(NCc1ccco1)c1ccc(Cn2cc([N+](=O)[O-])cn2)o1 returned Rce1 inh inactive, AI-2 QS mod inactive, PGC1a acetyl inh inactive and HIF act inactive.
For C[C@@H]1CCCCO[C@H](CN(C)C(=O)c2ccncc2)[C@@H](C)CN([C@H](C)CO)C(=O)c2cc(NC(=O)NC3CCCCC3)ccc2O1 the results were PGC1a acetyl inh inactive.
`CC(C)(CSc1ccccn1)NS(=O)(=O)c1ccccc1` gave Rce1 inh inactive, AI-2 QS mod inactive and HIF act inactive.
Screening CCc1ccc(NC(=O)CSc2nnc(CC)c(CC)n2)cc1 returned Rce1 inh inactive, AI-2 QS mod inactive, PGC1a acetyl inh inactive and HIF act inactive.
For CC(C)c1ccc2oc(=O)cc(CN3CCOCC3)c2c1 the results were Rce1 inh inactive, Statin myotox sup inactive, AI-2 QS mod inactive, PGC1a acetyl inh inactive and HIF act 40.
Cc1ncc(CO)c(/C=N/NC(=S)Nc2ccc(F)cc2)c1O was read as Rce1 inh inactive, Statin myotox sup inactive, AI-2 QS mod inactive and HIF act inactive.
